Measurements as given in paper PMC5540273 (PLoS ONE, 2017).

System: CAMK1B
Conditions: concentration: 1 μM,replicates: in singlicate; n = 1
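Further: KINOMEscan kinase panel screen.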

Row | Compound | %Inh
1 | CS(=O)c1ccc(-c2coc3ccc(-c4n[nH]c(=O)o4)cc23)cc1 (stereo not shown) | 14%
2 | O=C(Nc1cccc(Oc2ccc3nccn3n2)c1)Nc1cccc(C(F)(F)F)c1 | 0%
3 | CCNCC(Cc1ccccc1)NC(=O)c1cc(Br)c(-c2ccnc3[nH]ccc23)s1.Cl.Cl (stereo not shown) [GSK1383280] | 28%
4 | COC(=O)Nc1nc2cc(Oc3ccc(NC(=O)Nc4cc(C(F)(F)F)ccc4Cl)cc3)ccc2[nH]1.Cl [GW697465] | 0%
5 | COc1cc2nccc(Nc3ccc(Oc4ccccc4)cc3)c2cc1OC.Cl [GI261656] | 23%
6 | Cc1ccc2c(-c3ccnc(Nc4ccc(C(F)(F)F)cc4)n3)cnn2n1 [GW819776] | 0%
7 | O=C(Nc1ccccc1)c1cccc(Oc2ccc3nccn3n2)c1 | 0%
8 | C[C@@H](Oc1cc(-n2cnc3cc(-c4ccncc4)ccc32)sc1C(N)=O)c1ccccc1Cl [GSK479719] | 18%
9 | CS(=O)(=O)Nc1ccc(-c2ccnc3[nH]ccc23)cc1 [GSK993273] | 27%
10 | NC(=O)c1ccc(-c2cc3ncnc(SCC(=O)O)c3s2)cc1 | 0%
11 | CN(c1ccc2c(c1)nc(NCc1ccc(F)cc1)n2C)c1ccnc(Nc2ccc(CS(C)(=O)=O)cc2)n1.Cl [GW813244] | 0%
12 | Cn1ccc2ncnc(Oc3ccc(NC(=O)Nc4cccc(C(F)(F)F)c4)c(F)c3)c21 | 0%
13 | CCOC(=O)N1CCC(n2cnc(-c3ccc(F)cc3)c2-c2ccnc(N)n2)CC1 [SB-219952] | 48%
